Source: PubChem BioAssay
3T3 cytotox: cytotoxic compounds in NIH 3T3 cells. NIH 3T3 viability, CellTiter-Glo ATP luminescence, 48-72 h. Potency, µM (series often up to 96.7 µM), inactives show at the highest dose activity change, negative = cytotoxicity, usual class: inhibitors. 94,000 compounds, 4.3% hits; note: % is set by controls: 0 for no effect and ±100 for the full control effect; nearly all actives have a fitted effect of over 55% in size
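Cytotoxicity is measured as loss of cellular ATP: NIH 3T3 cells (400/well) are exposed to compound for 48 or 72 hr at 37 °C, then CellTiter-Glo luminescence is imaged after 10 min at room temperature.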
FLuc inh-1: inhibitors of firefly (Photinus pyralis) luciferase. Potency, µM (highest dose often 115 µM), actives largely listed as inhibitors. P08659. purified P. pyralis luciferase, luminescence, biochemical. 76,000 compounds, 2.5% hits; note: % is set by controls: 0 for no effect and ±100 for the full control effect; nearly all actives have a fitted effect of over 65% in size
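Purified 10nM P. pyralis luciferase with 10uM D-luciferin and 10uM ATP in 50mM Tris acetate pH 7.5, 10mM Mg acetate, 0.01% Tween-20, 0.05% BSA. qHTS titration; luminescence read by CCD imager.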
NPR1 antag: antagonists of human natriuretic peptide receptor Npr1. HEK293 hNpr1 GloSensor cGMP, ANP-stimulated luminescence. 76,000 compounds, 1.6% hits. Potency, µM (top dose mostly 46.3 µM), for the others: at the highest dose activity change, negative = inhibition, most hits filed as inhibitors. AID 1347048. P16066; calls by dose curve; note: % is set by controls: 0 for no effect and ±100 for the full control effect; nearly all actives have a fitted effect of over 60% in size
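HEK293 cells stably expressing human Npr1 and cGMP GloSensor pGS-40F, loaded 2 h with 2% GloSensor reagent, given compound 30 min at room temperature. Luminescence read before and 20 min after 0.1 nM hNppA.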
HEK cytotox: kills HEK 293 cells | 94,000 compounds, 6.6% hits | AID 1345083 | Potency, µM (doses to about 115 µM), for the others: at the highest dose activity change, negative = cytotoxicity, actives largely listed as inhibitors | HEK 293 viability, ATP luminescence (CellTiter-Glo), 48-72 h; note: % is set by controls: 0 for no effect and ±100 for the full control effect; nearly all actives have a fitted effect of over 60% in size
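Viability of HEK 293 cells, plated at 250 cells/well, was judged by cellular ATP after compound treatment for 48 or 72 hr. Luminescence was imaged 10 min after CellTiter-Glo addition at room temperature.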
FLuc SDR -ATP: stabilizes firefly luciferase without ATP; shares compounds with FLuc inh-1; Purified FLuc-C-HiBiT, Nano-Glo HiBiT luminescence, no ATP; Potency, µM (titrated, usually from 32.7 µM), for inactives: at the highest dose activation (signal gain), hits mostly activators; 1,300 compounds, 7.8% hits; note: nearly all actives have a fitted effect of over 55% in size
FLuc SDR ATP: binders stabilizing firefly luciferase, plus ATP | shares compounds with FLuc inh-1 | purified FLuc-C-HiBiT + ATP, HiBiT complementation luminescence | Potency, µM (titrated, usually from 32.7 µM), without a hit: at the top dose activation (gain of signal), actives largely listed as activators | 1,300 compounds, 8.7% hits;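 note: signal reports ligand binding via conformational change of the enzyme rather than luciferase catalysis; % of control where 0% means no effect; nearly all actives have a fitted effect of over 55% in size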
FLuc inh-2: inhibitors of firefly luciferase enzymatic activity | Potency, µM (doses to about 32.7 µM), without a hit: at the highest dose activity change, negative = inhibition, hits mostly inhibitors | purified FLuc-C-HiBiT enzyme, luciferin luminescence | shares compounds with FLuc inh-1 | 1,300 compounds, 42% hits; note: % is set by controls: 0 for no effect and ±100 for the full control effect; nearly all actives have a fitted effect of over 70% in size
* hit, by the source's call; i = inactive; ? = inconclusive; . = no result shown; [ ] = dose if it differs, or a comment. A selection: hits, their analogues and other compounds. The true share with any hit is near 11%. Unless noted, calls come from the whole dose curve; as a rule, active = well fitted curve in the direction sought with a large enough effect; inconclusive = small, poorly fitted or top-dose-only effect, or another doubt; inactive = no such curve, though single readings can be large; an effect the other way counts as inactive or inconclusive. Potency is the fitted concentration of half-maximal effect.

SMILES	3T3 cytotox	FLuc inh-1	NPR1 antag	HEK cytotox	FLuc SDR -ATP	FLuc SDR ATP	FLuc inh-2
COCCN1CCOc2nc(-c3cc(F)cc(OC)c3)ncc2C1=O	28µM*	1.6µM*	?	-27%[172 µM]	?	?	11µM*
CC(=O)N1CCN(C(=O)c2ccc3oc(-c4ccncc4Cl)nc3c2)CC1	?	.	.	-17%[172 µM]	.	.	.
O=C(O)c1ccc(-c2noc(-c3cccc(C(F)(F)F)c3)n2)cc1	.	.	.	.	12%	20%	?
CC1(COc2ccccc2)COc2ccc(C(=O)NCCc3ccccc3)cc2N1 (centres undefined)	?	i	-5%[70.6 µM]	?	.	.	.
CCCNC(=O)Cn1c(C)ccc(NC(=O)Nc2ccc(OC)cc2)c1=O	?	4µM*	-17%	-27%	?	?	6.2µM*
COc1ccccc1-c1noc(-c2ccc(N3CCN(C)CC3)c([N+](=O)[O-])c2)n1	.	.	.	.	?	?	5µM*
OCc1ccnc(-c2ccc(-c3ccn[nH]3)cc2)c1	-14%	10µM*	5µM*	0%	23%	?	?
CN1CC(=O)N(C2CCCNCC2)Cc2c1ncnc2N1CCN(c2ccccn2)CC1 (centres undefined)	i	.	.	i	.	.	.
CCCNC(=O)c1cccc2c1CCN2C(=O)Nc1cccc(C)c1	5%	5µM*	-23%	?	?	3.5µM*	2.5µM*
Cn1ncc(CN2CCCC23CCN(c2ccc(C(F)(F)F)cn2)CC3)c1C1CC1	?	i	4%	?	.	.	.
O=C1NC(=NC2CCCC2)C2(CCN(Cc3ccsc3)C2)N1c1cccnc1 (centres undefined)	-42%	.	.	?	.	.	.
COc1cccc(S(=O)(=O)N2CCc3c(c(CN4CCOCC4)nn3C)C2)c1	-27%	.	.	-11%	.	.	.
COCC(=O)N1CCC2(CC1)OC(=O)N(Cc1ccc(O)cc1)C2(C)c1ccccc1 (centres undefined)	?	i	4%[70.6 µM]	i	.	.	.
Cc1cccc(NC(=O)N2CCc3c(c4cc(F)ccc4n3C)C2)c1	?	?	-15%	?	.	.	.
CCN1C(=O)CCC2(C(=O)NC3CCCC3)CCCC=C12 (centres undefined)	-8%	i	3%	-19%	.	.	.
Cc1oc(C(O)c2cccc(O)c2)nc1C(=O)Nc1ccc2c(c1)CNC2=O (centres undefined)	?	i	-4%[70.6 µM]	-17%[172 µM]	.	.	.
O=C(O)CCC1CCN(c2cc(NC3CC3)ncn2)CC1	-12%	5µM*	0%	5%	16%	3.9µM*	3.1µM*
COc1ccccc1NC(=O)NC[C@H]1O[C@H](Cc2cc(-c3ccc(F)cc3)on2)CC[C@@H]1O	-24%	i	-19%	-25%	.	.	.
CCOc1ccc(NC(=O)Nc2cccc(C(=O)O)c2)cc1	.	.	.	.	4.4µM*	0.007µM*	0.0088µM*
O=C(c1cc(-c2ccc(F)cc2)nc2ccccc12)N1CCCC(c2nc(C3CCOCC3)no2)C1 (centres undefined)	?	?	9%	?	.	.	.
O=C(NC1CCN(c2ccc3nnc(C4CC4)n3n2)C1)c1cccnc1 (centres undefined)	-27%	.	.	-8%	.	.	.
O=C(Nc1nc2c(F)cccc2s1)c1ccc2c(c1)OCCO2	.	.	.	.	9.9µM*	?	0.5µM*
Cc1ncc(CC(=O)NCc2ccc3[nH]c(-c4ccccc4F)c(C)c3c2)c(=O)[nH]1	?	13µM*	0%	?	18%	15%	?
Cc1ccc(Nc2ccnc(N3CCCC(C(=O)NCc4ccc(C(F)(F)F)cc4)C3)n2)cc1 (centres undefined)	-21%	.	.	-15%	.	.	.
Cc1ccc(NC(=O)N2CCc3c(C(=O)NCCc4ccccn4)cccc32)cc1	?	5.6µM*	-20%	?	?	11µM*	4.4µM*
SMILES	3T3 cytotox	FLuc inh-1	NPR1 antag	HEK cytotox	FLuc SDR -ATP	FLuc SDR ATP	FLuc inh-2
O=C(NCc1ccccc1Cl)C1CN(C2CCCCC2)C(=O)N1 (centres undefined)	-24%[138 µM]	.	.	-6%[172 µM]	.	.	.
Clc1ccc(Nc2ncc(-c3cccnc3)c3c2OCC3)cc1	?	5µM*	-22%[70.6 µM]	?	11%[49.3 µM]	8%[49.3 µM]	?
CN1CCN(c2ccc(-c3cc4c(ccn4C)c(C(=O)NCCc4ccccn4)n3)cc2)CC1	20µM*	0.79µM*	-12%	35µM*	?	?	2.8µM*
Cc1ccc(C(=O)N2CCCC2C(=O)N2CCC(N3CCCC3=O)CC2)cc1 (centres undefined)	-20%	.	.	-3%	.	.	.
Cc1cc(C)cc(NC(=O)c2ccc3c(c2)N(C)C2CCCCCN2C3=O)c1 (centres undefined)	-25%	i	0%	?	.	.	.
O=C(c1cccc(F)c1)N1CCC(c2n[nH]c(=O)n2-c2ccccc2)CC1	-2%	i	0%	10%	.	.	.
Cc1ccc(-n2nc(-c3c(C)nc4scc(CC(=O)Nc5ccc(F)cc5)n4c3=O)cc2C)cc1	?	i	-1%	?	.	.	.
Cc1cccc(CN2CCNc3cc(Nc4cccnc4)ncc3C2)c1	?	i	0%[70.6 µM]	?	.	.	.
O=C(NCC1CC1)c1nc2c(o1)CCN(Cc1ccc3[nH]ccc3c1)CC2	?	i	2%[70.6 µM]	?	.	.	.
Cc1cccc(CNC(=O)c2c(C)noc2-c2ccccc2Cl)c1	?	i	-3%	?	.	.	.
O=C(NCc1cc(F)ccc1F)C1CCN(C(=O)c2ncn3c2COC(c2ccccc2)C3)CC1 (centres undefined)	-7%	2.2µM*	-16%	-10%	9%	?	3.1µM*
CCCCNC(=O)c1cccc2c1CCN2C(=O)Nc1ccccc1	-25%	3.5µM*	?	?	24%	2µM*	1.6µM*
COc1ccc(C)cc1Nc1nc(-c2ccc(OC)c(OC)c2)no1	?	?	-4%	?	.	.	.
Cc1nn(C)c(C)c1CCC(=O)NCCc1ncc(C)n1C1CCCCC1	-12%	.	.	-7%	.	.	.
Cc1ncc(C(=O)NCc2ccc3[nH]c(-c4ccccc4F)c(C)c3c2)c(C)n1	?	6.3µM*	7.9µM*	?	18%	13%	7.9µM*
Cn1ncc2c(C(=O)NC3CCOC3)cc(-c3ccccc3C(F)(F)F)nc21 (centres undefined)	?	.	.	-7%	.	.	.
COc1ccccc1CN(Cc1ccccc1OC)[C@H]1C[C@@H](Cc2cc(CN3CCOCC3)on2)C1(C)C	-17%	i	-1%	?	.	.	.
O=C(COc1ccccc1)N1CCCC1c1nc(CCOCC2CCOCC2)no1 (centres undefined)	-15%	.	.	0%	.	.	.
